Nrf2 activator: qHTS of Nrf2 Activators. Potency, µM (titrated, usually from 46.1 µM), usual class: activators. 410,000 compounds, 0.31% hits. AREc32 ARE-luciferase reporter (MCF7-derived line), luminescence, 24 h; note: nearly all actives have a fitted effect of over 65% in size
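Luminescent ARE reporter assay in AREc32_Fluc cells: overnight plating at 37 deg C, 24 hr compound incubation, Steady-Glo added, 30 min RT before reading.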
PINK1 modulator: A Quantitative High throughput Screen to Identify Chemical Modulators of PINK1 Expression; PINK1 immunofluorescence, high-content cytometry, 24 h; Potency, µM (doses to about 76.6 µM), usual class: activators; 410,000 compounds, 0.2% hits; AID 624263, 2012; active = well fitted activation curve with a large enough effect; inconclusive = small, poorly fitted or top-dose-only effect; cell line not stated here; note: nearly all actives have a fitted effect of over 65% in size
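Decision-based qHTS: stable cells, 24 h exposure to five compound concentrations, CCCP as control. Fixed cells stained for PINK1 plus nuclear, mitochondrial and cell markers, cytometer read.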
A549 viability: Nrf2 qHTS screen for inhibitors: counterscreen for cytotoxicity; 390,000 compounds, 0.16% hits; Potency, µM (series often up to 46 µM), hits mostly inhibitors; A549 ARE-Fluc cells, CellTiter-Fluor viability, 18-24 h
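A549 ARE_Fluc cells in 5% FBS OPTI-MEM were exposed to compounds in concentration-response for 18-24 h at 37 deg C. Viability was read by CellTiter-Fluor fluorescence (Ex 405/Em 525) after 30 min, before the luciferase read.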
Epigenetic reg: Quantitative High-Throughput Screen for Regulators of Epigenetic Control; Potency, µM (doses to about 53.9 µM), most hits filed as activators; 280,000 compounds, 0.2% hits; murine LDR cells, GFP reporter derepression, 30 h; AID 1865, 2009; note: nearly all actives have a fitted effect of over 60% in size
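Murine LDR cells carrying a silenced, genomically integrated CMV-driven GFP reporter were exposed to compound for 30 hours at 37 C. After PBS washes, GFP-positive cells (20–120 um objects) were counted by laser-scanning microplate cytometry.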
Nrf2 block: Nrf2 qHTS screen for inhibitors. Potency, µM (doses to about 46 µM), most hits filed as inhibitors. 360,000 compounds, 2.1% hits. A549 ARE-Fluc reporter, luciferase luminescence, 18-24 h; note: nearly all actives have a fitted effect of over 60% in size
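Concentration-response testing used A549 ARE_Fluc cells at 5000 cells/well. Following an 18-24 h compound incubation, viability was read by fluorescence (Ex 405/Em 525) and luciferase output by luminescence.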
A number is an active result; . = inactive; ? = inconclusive; / = no result given. A selection: hits, their analogues and other compounds. The true share with any hit is near 2.4%. Unless noted, calls come from the whole dose curve; as a rule, active = well fitted curve in the direction sought with a large enough effect; inconclusive = small, poorly fitted or top-dose-only effect, or another doubt; inactive = no such curve, though single readings can be large; an effect the other way counts as inactive or inconclusive.

SMILES	Nrf2 activator	PINK1 modulator	A549 viability	Epigenetic reg	Nrf2 block
Cc1csc(NC(=O)CSCc2c(C)noc2C)n1	.	.	.	/	.
Cc1cc2c(s1)c1cnn(Cc3cc(F)c(F)c(F)c3F)c(=O)c1n2C	/	/	.	/	.
COc1ccc(OC)c(CNS(=O)(=O)c2ccc(-c3cc(C(F)(F)F)on3)s2)c1	.	.	.	.	16µM
CCOC(=O)c1c(NC(=O)COC(=O)c2cccnc2OCC)sc(C(=O)N(CC)CC)c1C	.	.	.	/	15µM
Cc1ccc(-n2c(SCc3ccc(C#N)cc3)nnc2-c2ccccn2)cc1	.	.	.	.	.
CC1CN(c2ncnc3c2c(-c2ccccc2)cn3-c2ccc(F)cc2)CC(C)O1 (stereo unspecified)	.	.	?	.	18.4µM
COc1cc2oc3ccc(C#Cc4ccc(N)cc4)cc3c(=O)c2cc1OC	.	.	.	/	14.6µM
CCOC(=O)c1c(NC(=O)COc2ccc(Br)cc2)sc(C(C)=O)c1C	.	.	.	.	/
COc1ccc(NC(=O)CN2CCCN(S(=O)(=O)c3ccc(Br)cc3)CC2)c(OC)c1	.	.	18µM	.	21µM
Cc1cc2nc(-c3ccc[nH]c3=O)[nH]c2cc1C	.	.	.	/	11.6µM
CCOc1cc(N2CCOCC2)c(OCC)cc1NC(=O)c1cc(-c2ccco2)nc2ccccc12	.	/	?	.	15µM
CC1CCN(c2ccc(C(=O)Nc3ccc4c(c3)OCO4)cc2[N+](=O)[O-])CC1	.	.	.	.	9.2µM
O=C(Cn1cc2ccccc2n1)N1CCOc2ccc(C(O)C3CCCCC3)cc2C1 (stereo unspecified)	/	.	/	/	/
O=C(N/N=C/c1cccc(O)c1)c1ccc2c(c1)OCCO2	.	.	.	/	0.41µM
COc1ccc(C2c3c(N)nc(CCc4ccccc4)nc3Oc3ccc4ccccc4c32)cc1OC (stereo unspecified)	/	/	.	/	?
CCN(C(=O)c1cccc(S(=O)(=O)N(C)C)c1)C12CC3CC(CC(C3)C1)C2	.	.	.	/	21µM
COC(=O)c1ccc(C(=O)NC2CCCc3c2cnn3-c2ccccc2F)nc1 (stereo unspecified)	.	.	.	/	.
COc1ccc(NC(=O)CSC2=Nc3ccccc3C3=NC(CC(=O)NCc4ccc(F)cc4)C(=O)N23)cc1 (stereo unspecified)	.	.	.	.	/
Cn1c(C(=O)N2CCN(c3ccc(Cl)cc3)CC2)cc2c(=O)[nH]c3ccccc3c21	.	.	.	?	?
COc1cc(SC)ccc1C(=O)Nc1nc2ccccc2[nH]1	.	.	.	/	1.64µM
CC(=O)NC1CCCc2c1cnn2-c1ccc(C(C)(C)C)cc1 (stereo unspecified)	.	.	.	/	.
COc1cc(/C=C(\C#N)c2nc3ccc(C)cc3[nH]2)cc([N+](=O)[O-])c1O	.	.	21µM	.	?
O=c1[nH][nH]cc1C=Nc1cc(Cl)ccc1O	12.6µM	.	.	.	?
Cc1cc(NC(=O)C(Cl)c2ccccc2)no1 (stereo unspecified)	13µM	.	.	/	?
COC(=O)c1c(NC(=O)c2ccco2)sc(C(=O)N(C)C)c1C	13µM	.	.	.	.
SMILES	Nrf2 activator	PINK1 modulator	A549 viability	Epigenetic reg	Nrf2 block
O=C1SC(Nc2ccccc2)C(=O)N1c1ccccc1 (stereo unspecified)	/	.	.	/	?
Cn1cnc([N+](=O)[O-])c1S(=O)(=O)c1ccc(Cl)cc1	.	.	?	.	18µM
N#Cc1ccc(S(=O)(=O)N2CCN(S(=O)(=O)c3ccc4c(c3)OCCO4)CC2)cc1	/	/	.	/	.
Cc1cccc(N2CCN(C(=O)Cn3ccc4ccccc4c3=O)CC2)c1C	.	.	.	.	18µM
CCCSc1nc(-c2ccccc2)cc(C(F)(F)F)c1C#N	11µM	.	.	.	/
CCN(CC)c1ccc(/C=C(/C#N)c2nc3ccc(C)cc3[nH]2)c(OC(C)C)c1	.	?	?	5µM	?
COc1ccc(N2CCN(C(=O)c3nc(SC)ncc3Cl)CC2)cc1	.	.	.	.	.
COc1cccc(/C=C(\C#N)c2nc3ccc(C)cc3[nH]2)c1	.	.	.	?	?
COc1ccccc1N1C(=O)N(C(C)=O)C2C1Nc1ccccc1N2C (stereo unspecified)	.	.	12µM	.	?
CCOC(=O)c1cnc(-c2ccccc2)nc1Oc1ccccc1	13µM	.	.	.	/
NNC(=O)c1oc2nc(-c3ccco3)cc(-c3ccco3)c2c1N	.	.	.	.	?
Cc1ccccc1NC(=O)c1sc2nc3c(cc2c1N)CN(Cc1ccccc1)CC3	.	.	.	.	.
COc1cc2nc(N3CCCN(C)CC3)nc(NC3CCOCC3)c2cc1OC	/	.	/	/	/
Cc1ccc(NC(=O)Cn2c(=O)n(-c3ccccc3)c(=O)c3ccc(C(=O)NCc4ccc5c(c4)OCO5)cc32)c(C)c1	.	.	.	.	7.31µM
Cc1cc(N2CCCC2)ccc1NC(=O)COc1ccccc1	.	.	.	/	.
Cc1cc(C)cc(Oc2nc3c(C)cccn3c(=O)c2/C=C(\C#N)c2nc3ccccc3[nH]2)c1	.	?	.	7.1µM	.
Cc1nc(NCc2ccco2)nc2c1C(=O)CC(C)C2 (stereo unspecified)	2µM	.	.	.	/
COc1cc([N+](=O)[O-])cc(/C=C2/SC(=S)N(Cc3ccccc3)C2=O)c1O	.	35µM	.	/	21µM
COc1ccc(NC(=S)NC(=O)/C=C/c2cccs2)cc1	.	.	.	.	.
Cc1ccc(C)c(NC(=S)N2CCN(c3cccc(C(F)(F)F)c3)CC2)c1	.	.	.	.	.
Clc1cccc(Cl)c1C1Nc2cccc3cccc(c23)N1	?	.	?	/	9.2µM
COc1ccc(/C=N\NC(=O)c2ccccc2F)cc1COc1ccc(F)cc1	.	.	.	/	.
O=C(NCC1CCCO1)c1cccc2c1C(=O)c1ccc(N3CCC(Cc4ccccc4)CC3)cc1S2(=O)=O (stereo unspecified)	.	.	.	/	21µM
O=C(c1ccccc1O)N(Cc1ccco1)Cc1ccco1	/	/	.	/	.
Nc1nc(N)c(Cc2ccc(Cl)cc2Cl)c(N)n1	.	.	.	.	18µM
CCCCNC(=O)Cn1c(SCc2cccc(F)c2)nc2ccncc21	/	.	.	/	.
Cn1nc(-c2ccccc2F)c2cc(C(=O)Nc3ccc4c(c3)OCCO4)sc21	.	.	?	.	14.6µM
O=C(Nc1cc(Sc2nc3ccccc3s2)cc([N+](=O)[O-])c1)c1ccccc1	.	.	.	.	?

High-throughput results deposited in PubChem by National Center for Advancing Translational Sciences (NCATS).
